Laboratory results from PubChem BioAssay AID1159580 (chemical genetic matrix, 2015).
Among all 5,500 compounds or so, about 2,000 (36%) were called active. Roughly 18% stayed inconclusive and do not appear here. Cut-off read from the data, not from the text of the source: active = normalized growth mostly below about 0.91 (no sharp cut-off); inconclusive = no clear call, values can overlap the other calls; inactive = mostly above about 0.92. The list shows a part of the results.

Experiment: chemical genetic growth profiling, strain panel (AID 1159580);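 note: tested at 20 µM; growth read once vehicle control cultures reached saturation at 30 °C; 1 = growth at the plate median or of vehicle wells; lower values mean less growth of the strain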
Conditions: growth OD

Measured: normalized growth

CC(=O)Nc1cccc(O)c1
inactive: S. cerevisiae deletion strains, locus YJL187C, strain SWE1, stronger effect = lower value 1.02 | S. cerevisiae deletion strains, locus YJR043C, strain POL32, stronger effect = lower value 0.999 | S. cerevisiae deletion strains, locus YJR075W, strain HOC1, stronger effect = lower value 1.01 | S. cerevisiae deletion strains, locus YKL009W, strain mrt4, stronger effect = lower value 0.973 | S. cerevisiae deletion strains, locus YKL068W, stronger effect = lower value 0.989 | S. cerevisiae deletion strains, locus YKL085W, strain MDH1 (second series), stronger effect = lower value 1.01 | S. cerevisiae deletion strains, locus YKL085W, strain MDH1, stronger effect = lower value 1.01 | S. cerevisiae deletion strains, locus YKL160W, strain elf1, stronger effect = lower value 1.05 | S. cerevisiae deletion strains, locus YKL190W, strain CNB1, stronger effect = lower value 1 | S. cerevisiae deletion strains, locus YKR001C, strain vps1, stronger effect = lower value 0.991 | S. cerevisiae deletion strains, locus YKR026C, strain gcn3, stronger effect = lower value 1.01 | S. cerevisiae deletion strains, locus YKR091W, strain srl3, stronger effect = lower value 1.01 | S. cerevisiae deletion strains, locus YLL001W, strain dnm1, stronger effect = lower value 0.995 | S. cerevisiae deletion strains, locus YLL026W, stronger effect = lower value 1.03 | S. cerevisiae deletion strains, locus YLL041C, strain sdh2, stronger effect = lower value 1.03 | S. cerevisiae deletion strains, locus YLR027C, strain aat2, stronger effect = lower value 1.01 | S. cerevisiae deletion strains, locus YLR039C, strain RIC1, stronger effect = lower value 1 | S. cerevisiae deletion strains, locus YLR058C, strain SHM2, stronger effect = lower value 1.01 | S. cerevisiae deletion strains, locus YLR102C, strain apc9, stronger effect = lower value 1.01 | S. cerevisiae deletion strains, locus YLR221C, strain rsa3, stronger effect = lower value 0.972 | S. cerevisiae deletion strains, locus YLR258W, strain gsy2, stronger effect = lower value 1.04 | S. cerevisiae deletion strains, locus YLR262C, strain YPT6 (second series), stronger effect = lower value 1.01 | S. cerevisiae deletion strains, locus YLR262C, strain YPT6, stronger effect = lower value 1.02 | S. cerevisiae deletion strains, locus YLR268W, strain sec22, stronger effect = lower value 0.986 | S. cerevisiae deletion strains, locus YLR320W, strain mms22, stronger effect = lower value 0.957 | S. cerevisiae deletion strains, locus YLR330W, strain CHS5, stronger effect = lower value 1.01 | S. cerevisiae deletion strains, locus YLR342W, strain FKS1 (second series), stronger effect = lower value 1 | S. cerevisiae deletion strains, locus YLR342W, strain FKS1, stronger effect = lower value 1.04 | S. cerevisiae deletion strains, locus YLR357W, strain rsc2, stronger effect = lower value 1.04 | S. cerevisiae deletion strains, locus YLR370C, strain arc18, stronger effect = lower value 1.03 | S. cerevisiae deletion strains, locus YLR371W, strain rom2, stronger effect = lower value 0.999 | S. cerevisiae deletion strains, locus YLR384C, strain iki3, stronger effect = lower value 1.02 | S. cerevisiae deletion strains, locus YLR418C, strain cdc73, stronger effect = lower value 0.996 | S. cerevisiae deletion strains, locus YML016C, strain PPZ1, stronger effect = lower value 1.01 | S. cerevisiae deletion strains, locus YML032C, strain rad52, stronger effect = lower value 0.995 | S. cerevisiae deletion strains, locus YML120C, strain ndi1, stronger effect = lower value 0.972 | S. cerevisiae deletion strains, locus YML124C, strain tub3, stronger effect = lower value 0.986 | S. cerevisiae deletion strains, locus YMR058W, strain fet3, stronger effect = lower value 1.02 | S. cerevisiae deletion strains, locus YMR078C, strain ctf18, stronger effect = lower value 0.989 | S. cerevisiae deletion strains, locus YMR125W, strain sto1, stronger effect = lower value 1.03 | S. cerevisiae deletion strains, locus YMR129W, stronger effect = lower value 0.998 | S. cerevisiae deletion strains, locus YMR205C, strain PFK2, stronger effect = lower value 0.991 | S. cerevisiae deletion strains, locus YMR223W, strain ubp8, stronger effect = lower value 1 | S. cerevisiae deletion strains, locus YMR231W, strain pep5, stronger effect = lower value 1 | S. cerevisiae deletion strains, locus YMR263W, strain SAP30, stronger effect = lower value 1.01 | S. cerevisiae deletion strains, locus YMR307W, strain GAS1, stronger effect = lower value 1 | S. cerevisiae deletion strains, locus YNL067W, strain RPL9B, stronger effect = lower value 1.01 | S. cerevisiae deletion strains, locus YNL071W, strain lat1, stronger effect = lower value 1.01 | S. cerevisiae deletion strains, locus YNL153C, strain GIM3, stronger effect = lower value 1.02 | S. cerevisiae deletion strains, locus YNL209W, strain ssb2, stronger effect = lower value 1.02 | S. cerevisiae deletion strains, locus YNL233W, strain BNI4, stronger effect = lower value 1.02 | S. cerevisiae deletion strains, locus YNL248C, strain rpa49, stronger effect = lower value 1.07 | S. cerevisiae deletion strains, locus YNL250W, strain rad50, stronger effect = lower value 0.995 | S. cerevisiae deletion strains, locus YNL271C, strain bni1, stronger effect = lower value 0.993 | S. cerevisiae deletion strains, locus YNL298W, strain CLA4, stronger effect = lower value 0.978 | S. cerevisiae deletion strains, locus YNL307C, strain MCK1, stronger effect = lower value 1.01 | S. cerevisiae deletion strains, locus YNL322C, strain KRE1 (second series), stronger effect = lower value 1.05 | S. cerevisiae deletion strains, locus YNL322C, strain KRE1, stronger effect = lower value 1 | S. cerevisiae deletion strains, locus YNR049C, strain mso1, stronger effect = lower value 1.01 | S. cerevisiae deletion strains, locus YNR052C, strain pop2, stronger effect = lower value 1 | S. cerevisiae deletion strains, locus YOL006C, strain TOP1, stronger effect = lower value 1.03 | S. cerevisiae deletion strains, locus YOL012C, strain htz1 0.695 | S. cerevisiae deletion strains, locus YOL147C, strain pex11, stronger effect = lower value 0.99 | S. cerevisiae deletion strains, locus YOR001W, strain rrp6, stronger effect = lower value 0.952 | S. cerevisiae deletion strains, locus YOR061W, strain CKA2, stronger effect = lower value 1 | S. cerevisiae deletion strains, locus YOR069W, strain VPS5, stronger effect = lower value 1 | S. cerevisiae deletion strains, locus YOR070C, strain gyp1, stronger effect = lower value 1.02 | S. cerevisiae deletion strains, locus YOR080W, strain dia2, stronger effect = lower value 1.02 | S. cerevisiae deletion strains, locus YOR083W, strain WHI5, stronger effect = lower value 0.997 | S. cerevisiae deletion strains, locus YOR106W, strain vam3, stronger effect = lower value 1.05 | S. cerevisiae deletion strains, locus YOR136W, strain idh2, stronger effect = lower value 0.995 | S. cerevisiae deletion strains, locus YOR144C, strain elg1, stronger effect = lower value 0.993 | S. cerevisiae deletion strains, locus YOR184W, strain ser1, stronger effect = lower value 1 | S. cerevisiae deletion strains, locus YOR265W, strain rbl2, stronger effect = lower value 1.01 | S. cerevisiae deletion strains, locus YOR270C, strain vph1, stronger effect = lower value 1.05 | S. cerevisiae deletion strains, locus YOR290C, strain snf2, stronger effect = lower value 1.05 | S. cerevisiae deletion strains, locus YOR316C, strain cot1, stronger effect = lower value 0.991 | S. cerevisiae deletion strains, locus YPL051W, strain arl3, stronger effect = lower value 1.04 | S. cerevisiae deletion strains, locus YPL055C, strain LGE1, stronger effect = lower value 1.01 | S. cerevisiae deletion strains, locus YPL078C, strain atp4, stronger effect = lower value 1.04 | S. cerevisiae deletion strains, locus YPL106C, strain sse1, stronger effect = lower value 1.01 | S. cerevisiae deletion strains, locus YPL240C, strain hsp82, stronger effect = lower value 1.01 | S. cerevisiae deletion strains, locus YPR119W, strain clb2, stronger effect = lower value 1 | S. cerevisiae deletion strains, locus YPR141C, strain kar3, stronger effect = lower value 0.98 | S. cerevisiae deletion strains, locus YPR163C, strain tif3, stronger effect = lower value 0.988 | S. cerevisiae deletion strains, locus YPR167C, strain met16, stronger effect = lower value 0.997 | S. cerevisiae deletion strains, strain wtn01, stronger effect = lower value 0.995 | S. cerevisiae strains, strain wild type, stronger effect = lower value 1.01
